Screens deposited in PubChem by The Scripps Research Institute Molecular Screening Center.
GPR151 activ: activators of human GPR151; Q8TDV0; hit rate 1% among 650,000; PathHunter beta-arrestin GPR151 cells, luminescence; activation, % at 11.2 µM; in the data active = activation above about 4.9%;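 also: 0% = median of compound wells and 100% = cells with positive control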
MITF primary: human MITF inhibition, primary screen. AlphaScreen MITF homodimerization, bead proximity signal. inhibition, % at 2.6 µM. hit rate 0.91% among 650,000. AID 1259374; in the data active = inhibition above about 50%;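 also: 0% = vehicle wells with protein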
Target sequence (O75030 whole entry, looked up): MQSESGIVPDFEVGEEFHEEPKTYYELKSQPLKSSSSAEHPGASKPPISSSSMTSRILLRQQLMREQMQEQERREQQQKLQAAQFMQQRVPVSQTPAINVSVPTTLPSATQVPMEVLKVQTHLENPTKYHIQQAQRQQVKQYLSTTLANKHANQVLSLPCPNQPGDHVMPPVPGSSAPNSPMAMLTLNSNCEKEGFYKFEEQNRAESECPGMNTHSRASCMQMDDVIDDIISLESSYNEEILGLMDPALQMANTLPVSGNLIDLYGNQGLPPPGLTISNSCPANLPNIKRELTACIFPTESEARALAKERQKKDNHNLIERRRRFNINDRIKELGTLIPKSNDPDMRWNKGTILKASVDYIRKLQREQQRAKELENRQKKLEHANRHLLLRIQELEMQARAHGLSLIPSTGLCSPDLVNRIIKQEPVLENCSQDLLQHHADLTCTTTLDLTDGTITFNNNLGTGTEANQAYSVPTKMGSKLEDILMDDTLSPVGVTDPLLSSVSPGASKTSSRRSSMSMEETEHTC
TEAD-YAP inh: TEAD-YAP interaction inhibition; HEK-TIYL cells, TEAD-Gal4/YAP UAS-luciferase luminescence; inhibition, % at 9.12 µM; hit rate 1.4% among 640,000; in the data active = inhibition above about 32%;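 also: 0% = median of test compound wells and 100% = reference inhibitor wells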
FBW7 act: human FBW7 E3 ligase activation, primary screen. Q969H0. AlphaScreen FBW7–phospho-cyclin E peptide binding, activator screen. normalized activity (activation), % at 26.1 µM. hit rate 0.13% among 650,000. AID 1259310; in the data active = normalized activity above about 1.9%;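 also: purified mutant Fbw7 with reduced substrate affinity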
An asterisk follows results filed as active. In the library only some 3.5% were active in any assay of this set; here they are far more common.

SMILES	GPR151 activ	MITF primary	TEAD-YAP inh	FBW7 act
CCCC[n+]1ccccc1/C=C1\Sc2ccccc2N1CC	0	3	89*	0
Cc1ccc(NC(=O)c2ccc(Br)cc2)cc1	0	7	-39	0
O=C(Nc1ccc(F)cc1)c1ccc2c(c1)OCCO2	-7	-1	59*	0
CN(Cc1ccccc1)c1c(-c2ccc(Cl)cc2)c(=O)c1=O	-2	4	6	0
O=C(O)/C=C\C(=O)Nc1ccc(Br)cc1	1	4	5	0
CCOC(=O)c1[nH]c(C)c(C(=O)Nc2cccc(F)c2)c1C	0	8	43*	1
COc1ccccc1NC(=O)N1CCC(c2nc3ccc(C)cc3[nH]2)CC1	0	-3	64*	0
O=C(CNC(=O)c1cccc(Br)c1)N/N=C/c1cn[nH]c1-c1ccccc1	0	2	7	0
COc1cccc(/C=N/NC(=O)c2ccc(Cl)c(Cl)c2)c1O	-1	7	9	0
O=C(NCCO)Nc1ccc2nc(-c3ccco3)c(-c3ccco3)nc2c1	0	89*	8	-1
CSCC[C@H](NC(=O)c1ccc(NC(C)=O)cc1)c1nc2ccccc2[nH]1	1	2	0	0
O=C(O)/C=C\C(=O)Nc1ccc2cn[nH]c2c1	0	-5	47*	-1
CC1(C)CC(C(CCN(Cc2ccccc2)C(=O)c2ccco2)c2ccc(F)cc2)CCO1 (stereo not given)	2	16	-6	0
CCOC(=O)C1(CC2CC2)CCN(S(=O)(=O)c2cc(Cl)ccc2OC)CC1	0	13	-2	0
CC1CCCN(c2ncnc(N)c2[N+](=O)[O-])C1 (stereo not given)	0	13	62*	0
CCOc1ccc(S(=O)(=O)n2cnc3cc(C)c(C)cc32)cc1	1	-3	34*	0
CN1CCN(C(c2ccccn2)c2cc(Cl)c3cccnc3c2O)CC1 (stereo not given)	1	28	7	0
CCCCCCC1CC(C)(c2csc(Nc3ccc(C)cc3)n2)OC1=O (stereo not given)	-1	3	10	0
COc1ccccc1/C=C1/SC(=S)N(CCCC(=O)O)C1=O	1	-1	46*	0
CCSc1nnc2c(n1)OC(c1ccc(Cl)cc1)Nc1ccccc1-2 (stereo not given)	0	14	-4	0
NC(=O)c1ccccc1Nc1cc(Oc2ccccc2F)ncc1C(F)(F)F	3	-2	-1	0
Oc1c(CN2CCC(Cc3ccccc3)CC2)cc(Cl)c2cccnc12	0	60*	60*	0
COC(=O)c1cccc2c1NC(c1ccc(Br)cc1)C1CC=CC21 (stereo not given)	0	22	-10	0
COc1cccc(/C=c2/sc3nc(-c4ccccc4OC)nn3c2=O)c1	0	11	5	0
CCOC(=O)c1[nH]c(C)c(C(=O)c2cc(F)ccc2F)c1C	1	4	45*	0
SMILES	GPR151 activ	MITF primary	TEAD-YAP inh	FBW7 act
COC(=O)c1ccc2c(c1)C(=O)N(c1cccc(C(C)=O)c1)C2=O	2	4	4	0
O=C(Nc1nc(-c2ccccc2)c(C(=O)c2ccccc2)s1)c1cc(Cl)ccc1[N+](=O)[O-]	1	0	1	0
CCc1ccccc1NS(=O)(=O)c1ccc2c(c1)c(=O)n(C)c(=O)n2C	-1	-14	3	0
Nc1nccc(-c2ccc3nc(C4COc5ccc(C(=O)NCCc6cccnc6)cc5C4)[nH]c3c2)n1 (stereo not given)	1	7	0	4.2*
CC1c2cccn2CCN1S(=O)(=O)c1c(Cl)cccc1Cl (stereo not given)	0	16	3	0
O=C(c1ccc2cc[nH]c2c1)N1CCNCC1	-2	-9	0	0
NC1=NC(=O)/C(=C\c2ccc([N+](=O)[O-])o2)S1	1	80*	1	0
O=C(O)CCCCCN1C(=O)/C(=C\c2ccco2)SC1=S	0	43	37*	0
CCOC(=O)c1ccc(NC(=O)c2ccc(CS(=O)c3ccc(Cl)cc3)o2)cc1 (stereo not given)	-1	-1	32*	0
Cc1ccc(Cl)cc1N/C=C/C(=O)c1ccco1	0	-11	-8	0
Cc1[nH]n(-c2ccccc2)c(=O)c1/C=N/Nc1nncc(-c2ccccc2)n1	1	-22	42*	0
Cc1nnc(SCC(=O)c2cc(C)n(Cc3cccs3)c2C)s1	1	2	62*	0
COc1ccc(-c2cn3c(NC(=O)c4ccncc4)c(C)nc3cn2)cc1	0	0	-9	0
Cc1ccc(S(=O)(=O)N2CCN(CC3CC=CCC3)CC2)cc1 (stereo not given)	0	34	1	0
Cc1[nH]c2ccccc2c1CCNC(=O)CN1C(=O)c2ccccc2C1=O	0	-4	-3	0
O=C(CSc1nc2ccccc2c2nc(-c3ccc([N+](=O)[O-])cc3)nn12)c1ccccc1	1	1	6	0
O=[N+]([O-])c1cccc(CSc2nc(NCCc3ccccc3)c3ccccc3n2)c1	-2	-3	-9	1
COc1cc2oc(=O)c(CC(=O)NCc3ccccc3)c(C)c2cc1OC	-1	20	49*	0
COc1ccc(C2CC(C(F)(F)F)n3nc(C(=O)N4CCCCC4)cc3N2)cc1OC (stereo not given)	0	-6	38*	0
CCCCOc1ccccc1NC(=O)Cn1c(-c2nonc2N)nc2ccccc21	-1	-5	54*	0
O=C(Nc1ccc(-c2nc3ccccc3o2)cc1)C1CCN(CCCn2cccn2)CC1	4	-9	78*	0
O=C(/C=C/c1ccc(F)cc1)N1CCc2ccccc21	-4	-2	56*	0
COc1ccc(O)c(C(=O)CC(=O)c2ccccc2)c1	-5	-8	55*	0
CC(C)CCOc1ccc(C(=O)NCCCCCC(=O)O)cc1	-1	2	38*	0
Cc1cc(O)c(C(=O)/C=C/c2cccc(O)c2)c(=O)o1	-1	6	-10	0
SMILES	GPR151 activ	MITF primary	TEAD-YAP inh	FBW7 act
Brc1ccc2ncnc(NCc3ccccc3)c2c1	0	-5	60*	0
COc1cc(C(=O)c2cc(Cl)ccc2N)cc(OC)c1OC	0	12	52*	0
O=C(CCn1c(=O)oc2ccccc21)Nc1ccc(F)cc1F	2	-2	-7	0
CC(C)(C)c1ccc(NC(=O)N2CCc3ccccc32)cc1	-4	8	87*	0
CC(=O)c1cccc(NC(=O)Cn2ccc([N+](=O)[O-])n2)c1	0	14	9	0
Cc1cc(/C=C2\SC(=Nc3ccccc3)NC2=O)c(C)n1-c1ccccc1	0	-1	53*	0
